TROY signal inh: inhibitors of TROY-dependent NF-kB signaling | Q293 LMP1-TROYcd NF-kB luciferase reporter, 4 h | inhibition, % at 10 µM | 360,000 compounds, 0.98% hits | AID 1347056;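 active = compounds whose plate-normalised and pattern-corrected inhibition of the luciferase reporter signal at the single screening dose is 50% or more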
LGR2 antag: inhibitors of bursicon-induced Drosophila LGR2 receptor cAMP signaling | inhibition, % at 9.99 µM | AID 720647 | HEK293 LGR2, CRE-luciferase, bursicon-stimulated, 4 h | 380,000 compounds, 0.35% hits;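 active = drop in luminescence signal, shown as inhibition above about 50% in the replicate tests, limit read from the data, passing the limit was not always enough; inconclusive = probably only some replicates passing the limit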;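 also: agonist challenge used bursicon conditioned medium at about half maximal strength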
PAX8 inh HTS: lowers PAX8-driven luciferase in RMG-I cells; RMG-I TPO-luciferase reporter, SteadyGlo, 24 h; 360,000 compounds, 1.2% hits; inhibition, % at 12.6 µM;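 active = mean replicate inhibition at least 60% with every replicate also reaching 60%; inconclusive = only one of the two criteria is met; inactive = mean below 60% and not all replicates reaching 60%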;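 also: luciferase light reporting Pax8 driven TPO promoter activity; plate controls were median of neutral control wells for no effect and mitoxantrone controls for full effect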
EWS-Fli block: inhibitors of EWS/Fli oncoprotein transcriptional activity; A673 NR0B1-luciferase reporter, viability-normalised; 350,000 compounds, 0.67% hits; inhibition, % at 12.6 µM;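 active = mean inhibition of at least 50% after viability correction, with every replicate also passing that limit; inconclusive = mean reaches 50% but only one of two replicates passes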;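 also: firefly luciferase signal divided by Alamar Blue viability fluorescence both relative to DMSO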
EBV LMP1 NFkB: reduces LMP1-driven NF-kappaB luciferase signal; LMP1-induced NF-kappaB luciferase reporter cells, luminescence; inhibition, % at 12.5 µM; 350,000 compounds, 0.69% hits; AID 504558; in the data active = inhibition above about 41%; inconclusive = no clear call, values can overlap the other calls;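 also: 0% = neutral control wells and 100% = reference inhibitor control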
TWEAK-Fn14 inh: blocks TWEAK-Fn14 interaction in a reporter cell assay. TWEAK-stimulated Fn14 reporter cells, luciferase luminescence, 8 h. inhibition, % at 10 µM. 360,000 compounds, 2% hits; in the data active = inhibition above about 50%
* hit, by the source's call; ? = inconclusive; . = no result given. Sampled rows, rich in hits. Any-hit rate of the full collection: about 3.2%.

SMILES	TROY signal inh	LGR2 antag	PAX8 inh HTS	EWS-Fli block	EBV LMP1 NFkB	TWEAK-Fn14 inh
COc1ccc(OCC(=O)NNc2nc3ccccc3s2)cc1	78.6*	.	21.2	-4.9	-26.5	3.6
C[C@H]1CN([C@@H](C)CO)C(=O)c2cccc(NS(=O)(=O)c3cccs3)c2O[C@@H]1CN(C)C(=O)NC1CCCCC1	.	-2.2	.	-1.0	.	.
Oc1ccc(O)c(Cc2nc3ccccc3s2)c1	63.2*	32.1	36.1	49.8	-17.9	35.2
COc1ccc(S(=O)(=O)Nc2ccc3c(c2)OCCO3)cc1OC	21.4	-2.3	-21.7	3.2	5.9	55.5*
CCCCCCCCCCn1ccc(=N)cc1	48.2	35.8	82.8*	57.7*	29.3	33.3
Cn1cnc(S(=O)(=O)N2C[C@@H](O)COC[C@@H]3O[C@H](CC(=O)NCc4cc(F)cc(F)c4)CC[C@H]32)c1	.	-4.1	-12.1	2.2	.	.
CNC[C@@H]1Oc2ccc(NS(=O)(=O)c3ccc(F)cc3)cc2CC(=O)N([C@H](C)CO)C[C@H]1C	.	6.1	-27.9	2.6	.	.
CC(=O)c1c(C)[nH]c(C(=O)Nc2nc(C)cs2)c1C	65.0*	.	58.4	73.7*	71.4*	94.0*
C/C=C/c1ccc([C@H]2[C@@H](CO)N3C(=O)CN(Cc4ccc(C)cc4)C[C@H]23)cc1	.	-0.9	.	.	.	.
COC(=O)CCSc1nc(N2CCOCC2)c2c(c1C#N)CC(C)(C)OC2	-15.4	7.9	2.2	11.4	-4.7	-39.3
O=[N+]([O-])c1ccc(N2CCN(C(=S)Nc3ccccc3)CC2)cc1	1.3	24.1	2.9	-9.5	0.4	-4.4
CCOC(=O)c1c(NC(=O)CSc2nnc(-c3c[nH]c4ccccc34)n2C)sc2c1CCCC2	27.1	-0.7	2.5	15.6	-15.4	56.2*
CN(C)Cc1cn(CC[C@H]2CC[C@@H](NC(=O)Nc3ccc4c(c3)OCO4)[C@@H](CO)O2)nn1	.	-16.0	-7.5	0.4	.	.
COc1cccc(C#Cc2c(C=O)n(C)c3ccccc23)c1	-27.8	-17.1	85.3*	-17.3	17.8	20.7
Cc1ccc(C(=O)NCCC(=O)NCc2cc(=O)n(C)c(=O)n2C)cc1	0.9	5.0	-8.0	.	-6.2	13.1
O=C(c1cccc(F)c1)N1C[C@@H]2[C@H](c3ccccc31)[C@H](CO)N2C(=O)c1ccccn1	.	-11.9	-12.9	1.5	.	.
O=C(NCC1CCCCC1)[C@H]1[C@H](CO)[C@H]2Cn3c(cccc3=O)[C@@H]1N2CCc1ccccc1	.	6.7	.	-2.5	.	.
O=C1CN(S(=O)(=O)Cc2ccccc2)C[C@@H]2[C@@H](c3ccc(C#CC4CC4)cc3)[C@@H](CO)N12	.	2.0	79.2*	7.9	.	.
CC(C)(C)N1C(=O)c2ccc(C(=O)Nc3cc(C(=O)O)cc(C(=O)O)c3)cc2C1=O	16.4	23.1	-2.6	-2.6	4.7	99.4*
Cc1ccccc1-c1cnc2c(c1)C(=O)N([C@@H](C)CO)C[C@H](C)[C@H](CN(C)CC1CCCCC1)O2	.	-6.2	.	-3.1	.	.
O=C(/C=C/Sc1ccccc1)c1ccccc1	34.4	-50.2	.	23.7	-24.1	90.4*
CC(C)NC(=O)N(C)C[C@H]1Oc2c(NS(=O)(=O)c3cn(C)cn3)cccc2C(=O)N([C@H](C)CO)C[C@H]1C	.	17.6	.	1.7	.	.
Cc1ccc(C)n1-n1c(C)nc2sc(-c3ccccc3)cc2c1=O	5.4	.	.	.	9.4	69.1*
Cc1nc(SCC(=O)N(C)C2CCS(=O)(=O)C2)c2ccccc2n1 (stereo not given)	13.0	9.0	48.3	-4.3	-5.9	-9.6
c1ccc(C[n+]2cccc(-c3ccccc3)c2)cc1	89.6*	-10.8	-1.4	1.9	-8.2	91.0*
SMILES	TROY signal inh	LGR2 antag	PAX8 inh HTS	EWS-Fli block	EBV LMP1 NFkB	TWEAK-Fn14 inh
CCCC[C@H](CN[C@@H](CNC)[C@H](C)CC)NCCC12CCC(CC1)C2	-20.0	34.8	26.6	57.2*	-0.8	-10.9
CC(=O)Nc1ccc2c(c1)C(=O)N(C)[C@@H]1CC[C@@H](CC(=O)NCc3ccccc3Cl)O[C@@H]1CO2	.	4.1	10.5	5.5	.	.
N#C[C@H]1[C@@H](c2ccc(C#Cc3ccccc3F)cc2)[C@@H](CO)N1C(=O)C1CCCCC1	.	-1.9	81.7*	12.1	.	.
O=C(Nc1ccc(Cl)c(C(F)(F)F)c1)NC1CC2CCCC(C1)N2Cc1ccccc1 (stereo not given)	.	82.2*	29.5	17.9	.	.
CCOC(=O)C1=C(c2ccccc2)NC(SCC(=O)Nc2ccccc2C)=C(C#N)C1c1ccco1 (stereo not given)	8.1	.	4.6	.	2.8	51.4*
COc1ccccc1C(=O)NNC(=O)c1cccc(F)c1	8.0	1.9	5.5	.	-10.6	66.8*
C[C@H]1CN([C@@H](C)CO)C(=O)c2cccc(NC(=O)NC3CCCCC3)c2O[C@@H]1CN(C)S(C)(=O)=O	.	1.9	5.8	0.2	.	.
CC(C)Cn1nc(NC(=O)c2cccs2)c2cc3ccccc3nc21	8.7	.	15.0	-5.4	9.2	-14.0
Cn1nnnc1Sc1ncnc2scc(-c3ccc4c(c3)OCO4)c12	13.4	?	101.0*	7.1	9.6	58.2*
CCc1nnc(NC(=O)CSc2nnc(-c3ccc(S(=O)(=O)N(CC)CC)cc3)n2CC)s1	-7.5	-2.5	.	.	-14.5	82.8*
CO[C@@H]1CN(C)C(=O)c2cc(NC(=O)NC3CCCC3)ccc2OC[C@@H](C)N(CC2CC2)C[C@@H]1C	.	-9.2	-30.5	.	.	.
C[C@@H]1CN([C@H](C)CO)C(=O)Cc2cc(NC(=O)Nc3cccc4ccccc34)ccc2O[C@@H]1CN(C)Cc1ccccc1	.	2.9	21.8	4.7	.	.
Cc1c(CCC(=O)N2CCC[C@H]2C(=O)O)c(=O)oc2cc3oc4c(c3cc12)CCCC4	-1.2	.	.	.	-2.2	75.8*
S=C1Cc2ccccc2N1	22.3	24.1	105.6*	65.5*	-8.3	72.3*
Cc1noc(C)c1S(=O)(=O)Nc1ccc2c(c1)C(=O)N([C@H](C)CO)C[C@@H](C)[C@H](CN(C)S(=O)(=O)c1ccccc1)O2	.	-5.6	.	-3.2	.	.
CC(C)n1c(-c2ccc(N(C)C)cc2)nc2ccccc21	28.5	.	.	.	-9.1	27.1
O=C(Nc1ccncc1)Nc1cccc(C(F)(F)F)c1	10.3	5.4	-8.8	18.4	10.5	19.9
Cc1noc(C)c1S(=O)(=O)Nc1ccc2c(c1)C(=O)N([C@@H](C)CO)C[C@H](C)[C@@H](CN(C)Cc1ccc(C(F)(F)F)cc1)OCCCC[C@@H](C)O2	.	-7.0	72.1*	.	.	.
Oc1ccc(Oc2ccc3c(C(F)(F)F)cc(C(F)(F)F)nc3n2)cc1	38.0	.	6.6	.	47.7*	38.6
CC[C@@H](C(=O)[C@@H](C)[C@@H](O)[C@H](C)[C@@H]1O[C@@H]([C@@H](CC)C(=O)O)CC[C@@H]1C)[C@H]1O[C@]2(C=C[C@@H](O)[C@]3(CC[C@@](C)([C@H]4CC[C@](O)(CC)[C@H](C)O4)O3)O2)[C@H](C)C[C@@H]1C	50.9*	.	108.8*	12.4	-4.2	55.6*
